Consider 36 compounds from PubChem BioAssay AID1259339 (Broad Institute, 2017).

Structures are written as SMILES. Values without a mark were called inactive. Calls of active or inactive are those of the source.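 How the source made its calls: active means fitted AC50 no higher than ten times the top tested dose (cut at about 90 µM in these data); inconclusive means flat curve with 30 to 70% signal loss, or bad fit; inactive means AC50 beyond ten times the top dose.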

The nature of the assay: AlphaLISA signal interference compounds, dose response, artefact control, biochemical, TruHit kit (AID 1259339). Conditions: TruHit alphaLISA kit signal interference counterscreen; series mostly up to 80 µM. In general terms: Alpha assays give light when donor and acceptor beads are brought close together.
One may read the AC50 as the concentration at which the activity in the assay is half-maximal. With `O=C(Cc1ccc(S(=O)(=O)N2CCOCC2)s1)Nc1nc2c(s1)CCCC2`, the AC50 was 29.2 µM (active). For the compound `O=C1CC2(CCN(C(=O)Nc3ccccc3)CC2)CN1Cc1ccc(Cl)cc1`, the AC50 result is “inactive”. The same measure for `COc1ccc(S(=O)(=O)N2CCOCC2)cc1NC(=O)c1cccc(-n2cccc2)c1`: 36.1 µM (active); for `CCN1CCN(C(=O)c2cc(-c3ccco3)nc3ccccc23)CC1`: greater than 160 µM; for `NC(=O)C1(N2CCCCC2)CCN(c2ncc(NC(=O)c3ccccc3F)cc2C(=O)O)CC1`: “inactive”.

`COc1ccc(NC(=O)c2nc(Nc3ccccc3)c3ccccc3n2)cc1`: the AC50 result is “inactive”. To `O=C(COC(=O)c1ccc(F)cc1F)Nc1ncccn1` belongs “inactive”. To `O=S(=O)(c1ccccc1)N1CC2CN(Cc3ccc(O)cc3)C2C1` (stereo unspecified) belongs “inactive”; to `Cn1ncc2c(NNC(=O)c3cc(O)cc(O)c3)ncnc21`, “inactive”; to `CC1CCN(c2nc(-c3ccco3)c3c(c2C#N)CC(C)(C)OC3)CC1`, 33.5 µM (active). To `CCOc1ccccc1NC(=O)N1CCCC(c2nccn2CCOC)C1` (stereo unspecified) belongs “inactive”. Consider `CCn1ccnc1C1CCN(C(=O)CCn2c(C)nc3ccccc32)CC1`, for which the AC50 result was “inactive”. The same measure for `N#Cc1c(N)oc(-c2ccco2)c1-c1ccco1`: 29.9 µM (active); for `NC(=O)c1ccc(CN2C(=O)C3(CCNCC3)Nc3ccccc32)cc1`: “inactive”; for `COCC(=O)N1CCCC2(CCN(CCN3CCCC3)C2=O)C1` (stereo unspecified): “inactive”. The same measure for `Cc1ccc(N2C(=O)c3ccccc3C2C(=O)c2ccc(O)cc2O)cc1` (stereo unspecified): “inactive”; for `NC(=O)C1(N2CCCCC2)CCN(c2ncc(NC(=O)c3cccc(Cl)c3)cc2C(=O)O)CC1`: greater than 160 µM.

`OCc1ccc(O)c2ncccc12`: the AC50 is greater than 160 µM. With `CC(=O)c1sc2nc(-c3ccco3)ccc2c1N`, the AC50 was 43.6 µM (active).

For `NC(=O)C1(N2CCCCC2)CCN(c2ncc(NC(=O)c3ccc(F)cc3)cc2C(=O)O)CC1`, the AC50 entry is “inactive”.

Regarding `CCCN1CCCn2nc(CNC(=O)[C@@H](N)Cc3ccc(O)cc3)cc2C1`, the AC50 result is “inactive”.

On to `O=S(=O)(c1ccc2nc(-c3ccco3)c(-c3ccco3)nc2c1)N1CCOCC1`, for which the AC50 was 26.8 µM (active). The same measure for `O=C1C=C(c2ccccc2)Nc2ccccc2N1`: “inactive”; for `O=C(O)COc1ccc(-n2cccc2)cc1`: “inactive”; for `Cc1cccc2nc(CSCc3ccco3)cn12`: 74.7 µM (active). `COc1ccc(-n2c(C)c3c(OC)cccc(=O)c3c2C)cc1`: the AC50 is 22.1 µM (active). To `CCc1nccn1CCC(=O)N1C[C@H](CO)C[C@H](CN2CCCC2)C1` belongs “inactive”. To `Cc1cccc(Nc2nc(C(=O)Nc3cc(F)ccc3F)nc3ccccc23)c1` belongs “inactive”. `O=C(CN1CCOC1=O)N1CCC2(CCC(=O)N(CCCn3ccnc3)C2)CC1`: the AC50 entry is “inactive”.

Turning to `O=C(CCN1CCOCC1)c1ccc2c(c1)OCCO2`, the AC50 entry was “inactive”. To `NC(=O)C1(N2CCCCC2)CCN(c2ccc(NC(=O)c3cccc(Cl)c3)cc2C(=O)O)CC1` belongs “inactive”; to `COCCC(=O)N1CCCC2(CCN(CCN3CCCC3)C2=O)C1` (stereo unspecified), “inactive”. Consider `COc1ccc(-c2ccc(CCC(=O)O)o2)cc1`, for which the AC50 entry is “inactive”. `Cc1ccc(N2NC(c3ccc(Br)cc3)=CCC2=O)cc1`: the AC50 is 66.7 µM (active). On to `COC[C@]1(O)CCN(C(=O)CCN(C)S(C)(=O)=O)CC1(C)C`, for which the AC50 entry is “inactive”. The same measure for `O=C(COC(=O)c1cc(-c2cccs2)nc2ccccc12)NCc1ccco1`: 40.2 µM (active).
